Hit rate of the full screen: of about 96,000 compounds, about 20,000 (21%) were called active. A selection follows. A number with no mark means an inactive call.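 The calls were made as follows: active = CYP2C19 inhibition above a set limit at 5 µM in the primary screen (cut at about 50% in these data); inactive = the rest.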
target: Cytochrome P450 2C19 (Homo sapiens) (UniProt P33261); assay: blockers of cytochrome P450 2C19 activity – biochemical, luminescence, ADME assay, primary screen (AID 778); conditions: CYP2C19 Supersomes, luciferin-H EGE luminescence, 30 min; at 5 µM; active compounds read high;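 also: plate controls were negative control wells for no effect and 2.5 mM tranylcypromine positive control for full effect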
Sequence (P33261 whole entry, looked up): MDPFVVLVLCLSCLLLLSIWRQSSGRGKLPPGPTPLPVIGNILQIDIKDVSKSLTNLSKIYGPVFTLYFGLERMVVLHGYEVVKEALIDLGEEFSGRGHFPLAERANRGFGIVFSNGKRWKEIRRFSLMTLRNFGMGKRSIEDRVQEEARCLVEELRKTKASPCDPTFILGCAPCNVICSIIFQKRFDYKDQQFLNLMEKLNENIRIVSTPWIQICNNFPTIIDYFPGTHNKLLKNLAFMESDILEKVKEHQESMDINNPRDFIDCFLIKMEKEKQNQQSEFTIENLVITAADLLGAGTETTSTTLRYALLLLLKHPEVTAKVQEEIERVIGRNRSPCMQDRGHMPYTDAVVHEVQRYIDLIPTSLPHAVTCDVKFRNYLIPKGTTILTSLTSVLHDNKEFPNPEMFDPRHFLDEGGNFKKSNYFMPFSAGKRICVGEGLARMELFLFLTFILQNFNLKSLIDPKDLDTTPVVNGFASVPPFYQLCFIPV

Compound | inhibition
O=C(O)Cc1ccc(NC(=O)c2cccs2)cc1 | 1.3%
CCN(C(=O)CSc1ncn[nH]1)c1cccc2ccccc12 | 63.2% (active)
NC(=O)CCCC1=NS(=O)(=O)c2ccccc2N1 | -6.5%
CC(C)OC(=O)c1cc(NC(=O)C2C3CCC(O3)C2C(=O)O)cc(C(=O)OC(C)C)c1 (configuration not stated) | 77.9% (active)
CCOc1ccc(CCNC(=O)C(CC)n2nc(C)n3c(cc4sccc43)c2=O)cc1OCC (configuration not stated) | 57.8% (active)
CC(NC(=O)Nc1ccccc1)c1ccccc1 (configuration not stated) | 24.8%
Cc1ccc(C)c(S(=O)(=O)N2CC(=O)Nc3ccccc32)c1 | 32.8%
CCCn1c(SCC(=O)Nc2c(C)cccc2C)nnc1C(C)C | 24.4%
CCCCCCn1c(CN2CCCC(C)C2)nc2c1c(=O)n(C)c(=O)n2C (configuration not stated) | 2.2%
COc1c(Cl)cc(C(=O)Nc2ccc(Cl)cn2)cc1Cl | 3.2%
Cc1cc(C=O)c(C)n1-c1ccc(NC2CCCCC2)c([N+](=O)[O-])c1 | -2.5%
Cc1ccc(C(c2nnnn2CS(=O)(=O)c2ccc(C)cc2)N2CCC(C(N)=O)CC2)cc1 (configuration not stated) | 0.4%
CCOc1ccc(Nc2nc(Cc3nnc(SCC(=O)c4ccc(C)cc4)o3)cs2)cc1 | 46.9%
COCCNC(=O)COc1ccccc1C | 2%
CCOC(=O)CN1C(=O)C(O)(CC(=O)c2ccccn2)c2ccccc21 (configuration not stated) | 6.5%
COc1ccc(N2CC(C)Cn3c2nc2c3c(=O)n(Cc3ccccc3F)c(=O)n2C)c(OC)c1 (configuration not stated) | -10.2%
O=C(Cn1cc(-c2nnnn2-c2ccc(Cl)cc2)c(=O)c2ccccc21)c1ccccc1 | -16.7%
CC(C)(C)Cc1nnc(NC(=O)c2cc(-c3ccccc3)nc3ccccc23)s1 | 11.9%
COC(=O)Cc1csc(Nc2c(C)n(C)n(-c3ccccc3)c2=O)n1 | -4.9%
COC(=O)CN1C(=O)C(O)=C(C(C)=O)C1c1ccc([N+](=O)[O-])cc1 (configuration not stated) | -14.6%
CCn1c(C)nc2c1C(=O)c1ccccc1C2=O | -8.5%
CCN(CC)C(=O)CSc1nnc(C2CCCCC2)o1 | 8.6%
CCOc1ccc(Cn2c(SCCCCC#N)nc3c2c(=O)n(C)c(=O)n3C)cc1OCC | 20.4%
Cc1cccc(-n2c(N)cc(=O)nc2SC(C)C(=O)NC2CCCCC2)c1 (configuration not stated) | 12.9%
COc1cccc2cc(C(C)N(CCCN3CCOCC3)C(=O)Nc3ccc(Cl)cc3)oc12 (configuration not stated) | 48.4%

Compound | inhibition
CCOC(=O)N1CCN(Cc2nc3c(c(=O)n(C)c(=O)n3C)n2Cc2ccccc2)CC1 | 30%
N#CC1=C(SCc2ccc(C#N)cc2)N=C(N)C(c2nc(-c3ccccc3)cs2)C12CCCCC2 (configuration not stated) | 92.9% (active)
COC(=O)c1cccc(NC(=O)CSc2nc(C)cc(=O)[nH]2)c1 | 20.8%
Cc1ccccc1N/N=C/c1ccc(N2CCOCC2)cc1 | 23.7%
CSc1sc(C)cc1C1C(C#N)=C(N)N(c2cccnc2)C2=C1C(=O)CCC2 (configuration not stated) | 29.4%
C=CCNc1nnc(SCC(=O)N2CCCCC2)c2ccccc12 | 50.6% (active)
CCOC(=O)CCP(=O)(O)C(O)(c1ccccc1)c1ccccc1 | -0.4%
COC(=O)c1sccc1-n1cccc1C(=O)C(=O)N1CCCCC1 | 31.2%
COC(=O)c1ccc(NCC(=O)c2ccccc2)cc1 | 64.3% (active)
CC(C)COC(=O)c1ccc(NC(=O)C2C3C=CC(C3)C2C(=O)O)cc1 (configuration not stated) | 54.2% (active)
Cc1ccc(-c2nn(C(C)(C)C)c3ncnc(N)c23)cc1 | 38.5%
O=C(c1c(Cl)nc2sccn12)N1CCCc2ccccc21 | 91.5% (active)
CCN1CCc2c(C#N)c(NCc3ccccc3)nc(NCCO)c2C1 | 9%
CC(c1ccco1)N(C(=O)c1ccc(S(=O)(=O)N2CCCCC2)cc1)c1ccccn1 (configuration not stated) | 59.1% (active)
O=C(CCc1ccccc1)NCc1cccnc1 | 18.2%
CCOC(=O)c1c(NC(=O)CSc2nnc(C)c(=O)[nH]2)sc2c1CCC2 | -11.3%
COc1ccc(S(=O)(=O)N2CCN(C(=O)c3cccs3)CC2)cc1OC | 43.6%
CC(C)C(NC(=O)c1ccc(Cl)cc1)C(=O)O (configuration not stated) | -19.4%
COc1c(C(=O)N2CCCC2)ccc2ccccc12 | 53% (active)
CNC(=S)NNC(=O)c1sccc1OCc1ccccc1 | 20.4%
Cc1nnc(SCC(N)=O)n1CC1CCCO1 (configuration not stated) | 8%
COc1ccc(N2CCN(C(=O)CSc3nc4cc(OC)c(OC)cc4cc3C#N)CC2)cc1 | 37.5%
Cc1ccc(/C=N/NC(=O)c2sccc2OCc2ccc(F)cc2)cc1 | -8.9%
CCNc1nc(SCCOc2ccccc2)nc(N(C)C)n1 | 12.3%
COc1ccc(C)cc1S(=O)(=O)NC1CCCCC1 | 15%

Compound | inhibition
OCCNc1nc2ccccc2[nH]1 | -4.7%
COc1ccc(-c2nc(SCC(=O)N3CCOCC3)n[nH]2)cc1 | 1%
CCNS(=O)(=O)c1ccc(NC(=O)Nc2cccc(OC)c2)cc1 | 25.1%
CC1(C)CC(=O)C=C(NC2CC(C)(C)NC(C)(C)C2)C1 | -1.1%
Cc1ccc(NC(=O)CN(C)S(=O)(=O)c2cnc[nH]2)cc1C | 88.7% (active)
CCOc1cccc(-c2nn3c(-c4ccccn4)nnc3s2)c1 | -1.6%
Cc1cc(C)cc(NC(=O)CSCc2cnn(-c3ccccc3)c2-n2cccc2)c1 | 47.5%
CC(=O)NC(Cc1ccc(F)cc1)C(=O)O (configuration not stated) | -5.1%
Cc1ccccc1OCc1nnc(SCC(=O)N2c3ccccc3Sc3ccc(Cl)cc32)o1 | 12%
COc1ccc(CCNS(=O)(=O)c2ccc(F)cc2)cc1OC | 93.2% (active)
CSC1=N/C(=C\C=C\c2cccs2)C(=O)S1 | -11%
CCn1c(COc2ccc(OC)cc2)nnc1SCC(=O)Nc1cc(OC)ccc1OC | 65.9% (active)
CCc1nnc(NS(=O)(=O)c2ccc(NS(=O)(=O)c3ccccc3)cc2)s1 | -6.3%
CC(=O)c1cc2c(cc1N)OCO2 | 5.3%
COc1ccc(C2C(C(C)=O)=C(O)C(=O)N2c2nccs2)cc1 (configuration not stated) | -17%
CCc1ccc(/C=N/NC(=O)c2ccc(OC3CCCC3)cc2)s1 | 25.8%
COC(=O)C(CC(=O)Nc1cc(C)ccc1C)Nc1ccccc1OC (configuration not stated) | 15.3%
Cc1ccc(Nc2nc(-c3sc(NC(=O)c4ccccc4)nc3C)cs2)cc1 | 17.1%
CC(C)(C)C(=O)Nc1ccc(C(=O)N/N=C/c2ccccc2OC(=O)c2ccc(Cl)cc2Cl)cc1 | 42.1%
Cc1ccc(OCC(=O)Nc2ccc(-c3nc4ncccc4o3)cc2)cc1 | 3.2%
Clc1ccc(Cn2ncc3c(NCc4cccnc4)ncnc32)cc1 | 66.5% (active)
CC(C)(C)NC(=O)CN(Cc1cccs1)C(=O)CNS(=O)(=O)c1ccccc1 | 4.4%
O=C(Nc1sc2c(c1-c1nc3ccccc3[nH]1)CCCC2)C1CC1 | 9.4%
COC(=O)CNC(=O)c1ccccc1F | -5.1%
N=c1c2c3c(sc2ncn1CCCN1CCOCC1)CCCCC3 | 7.8%

Compound | inhibition
CCOC(=O)N1CCN(C(=O)Cc2ccc(-n3c(=S)[nH]c4ccccc4c3=O)cc2)CC1 | 17.9%
CCOC(=O)N1CCN(C(=O)COc2ccc(Cl)cc2C)CC1 | 14.4%
CCOC(=O)Cn1c(SC)nc2sc3c(c2c1=O)CC(C)(C)OC3 | 8.2%
O=C(Nc1ccc(S(=O)(=O)N2CCCCC2)cc1)c1cnccn1 | 9.9%
O/N=C(\c1ccc2c(c1)OCCO2)C1CCCCC1 | 49.8%
CCC(=O)Nc1ccccc1C(=O)N1CCN(Cc2ccccc2)CC1 | 65% (active)
COC(=O)CNC(c1ccccc1Cl)c1cc(Br)ccc1NC(=O)CCN1CCOCC1 (configuration not stated) | -3.3%
CCOc1ccc(NC(=O)N2CC=C(n3c(=O)[nH]c4ccccc43)CC2)cc1 | 11.1%
CCOc1ccc(NC(=O)N(CCC(C)C)C(C)c2ccco2)cc1 (configuration not stated) | 24.3%
COc1ccc(CNC(=O)C2CCC(CNc3c(N4CCOCC4)c(=O)c3=O)CC2)cc1 (configuration not stated) | -12.8%
Cc1nc(C)c(-c2csc(NCCc3ccccc3)n2)s1 | 39.4%
CN1C(=O)CC(N2CCN(c3ccccn3)CC2)C1=O (configuration not stated) | 17.8%
COc1ccccc1NC(=O)c1ccc(C)s1 | 36.8%
Cc1ccc(S(=O)(=O)NCC(=O)N2CCN(c3ccccn3)CC2)cc1 | -1.8%
CCCc1nc2ccccc2c(=O)n1NC(=O)c1c(O)c2ccccc2[nH]c1=O | -11.7%
COC(=O)c1ccc(CSc2nc3ccccc3c(=O)n2-c2cccc(OC)c2)o1 | 98.4% (active)
CCOc1ccc(NCCC(=O)c2ccc3c(c2)OCO3)cc1 | 37.9%
CCOC(=O)N1CCN(Cc2oc(CO)cc(=O)c2O)CC1 | 5.4%
COc1ccc2c(c1)cc1n2CCN=C1NN | 92.9% (active)
COC(=O)CN(c1nc(C)c(Cl)c(OC)n1)S(=O)(=O)c1ccc(C)cc1 | 19.1%
COc1ccc(OC(C)C(=O)Nc2cccnc2)cc1 (configuration not stated) | 7.1%
COc1ccccc1N1CCN(Cc2nnnn2CCc2ccccc2)CC1 | 75.4% (active)

Source: PubChem BioAssay AID778 (Sanford-Burnham Center for Chemical Genomics, 2007)
